For part of these data: Results with a measured potency or affinity are listed apart. Calls of active or inactive are those of the source. The rule behind the calls is not given here.
Key:
[1] = Ebola virus entry assay, green fluorescence channel
[2] = Ebola virus entry assay, ratio channel
[3] = Ebola virus entry assay, green channel fluorescence
[4] = Ebola virus entry assay, reporter ratio channel; AC50: Channel type: primary unless noted; outcome: Channel type: primary unless noted

Measured: efficacy
Throughout, for efficacy: 0% is about no effect.

O=C(c1ccccc1)C(O)c1ccccc1 (configuration not stated)
inactive: [1] 17.3% | [2] | [3] | [4]

CCOC(=O)c1cnc2c(cnn2CC)c1NN=C(C)C
inactive: [1] -8.64% | [2] | [3] | [4]

CCCCC(O)/C=C(C)/C=C/C=C/C(=O)N1CCCC1=O (configuration not stated)
inactive: [1] -13.9% | [2] | [3] | [4]

Cc1cccc(C)c1NC(=O)c1cc(S(N)(=O)=O)c(Cl)cc1O
inactive: [1] -19.2% | [2] | [3] | [4]

CS(=O)(=O)c1ccc([C@@H](O)[C@@H](CF)NC(=O)C(Cl)Cl)cc1
inactive: [1] -18.1% | [2] | [3] | [4]

CCN1CCCC1CN (configuration not stated)
inactive: [1] -12.7% | [2] | [3] | [4]

Cc1nc2ccccn2c(=O)c1CCN1CCC(C(=O)c2ccc(F)cc2)CC1
inactive: [1] 25.5% | [2] | [3] | [4]

O=C1CC[C@H](C(=O)N2CCCCC2)N1
inactive: [1] -19.2% | [2] | [3] | [4]

ClCCN1CCCC1
inactive: [1] -44.4% | [2] | [3] | [4]

COc1cc2nc(Cl)nc(N)c2cc1OC
inactive: [1] -33.8% | [2] | [3] | [4]

CCOc1nc2cccc(C(=O)O)c2n1Cc1ccc(-c2ccccc2-c2nn[nH]n2)cc1
inactive: [1] 27.1% | [2] | [3] | [4]

CC(CC(C#N)(c1ccccc1)C(C)C)N(C)C (configuration not stated)
inactive: [1] -15% | [2] | [3] | [4]

O=C1c2ccccc2C(=O)c2c1ccc(O)c2O
inactive: [1] -18.6% | [2] | [3] | [4]

CCCCCCCCCCC[C@@H](C[C@@H]1OC(=O)[C@H]1CCCCCC)OC(=O)[C@H](CC(C)C)NC=O
inactive: [1] -27.6% | [2] | [3] | [4]

CC(C)=CCC/C(C)=C/CO
inactive: [1] -28.2% | [2] | [3] | [4]

O=C(CCCl)NCc1ccccc1
inactive: [1] -26.1% | [2] | [3] | [4]

Cc1ccccc1C(=O)Nc1ccc(C(=O)N2CCCC(N(C)C)c3ccccc32)cc1 (configuration not stated)
inactive: [1] 11.8% | [2] | [3] | [4]

O=C(O)C(S)C(S)C(=O)O (configuration not stated)
inactive: [1] -24.2% | [2] | [3] | [4]

Cc1cc(NS(=O)(=O)c2ccc(N)cc2)nc(C)n1
inactive: [1] -28.1% | [2] | [3] | [4]

CCCCC(=O)OCC(=O)[C@H]1[C@H](C)C[C@H]2[C@@H]3C[C@H](F)C4=CC(=O)C=C[C@]4(C)[C@@]3(F)[C@@H](O)C[C@@]21C
inactive: [1] 21.9% | [2] | [3] | [4]

CC(C)(C)C1CCC(CC2=C(O)c3ccccc3C(=O)C2=O)CC1 (configuration not stated)
inactive: [1] -22.8% | [2] | [3] | [4]

O=C(O)[C@@H]1[C@H]2C[C@H]3c4[nH]c5ccccc5c4CCN3C[C@@H]2CC[C@@H]1O
inactive: [1] 38.8% | [2] | [3] | [4]

CC(=O)NC(=O)c1ccccc1O
inactive: [1] -28.5% | [2] | [3] | [4]

NC(=O)n1c(O)c(C(=O)c2cccs2)c2cc(Cl)ccc21
inactive: [1] 15% | [2] | [3] | [4]

Nc1nc(-c2ccccc2)c(Br)c(=O)[nH]1
inactive: [1] -17% | [2] | [3] | [4]

NC(=O)c1cccnc1
inactive: [1] -19.3% | [2] | [3] | [4]

O=C(O)c1ccc(S(=O)(=O)N(Cl)Cl)cc1
inactive: [1] -27.5% | [2] | [3] | [4]

OC[C@H]1O[C@@H](Oc2ccc(O)cc2)[C@H](O)[C@@H](O)[C@@H]1O
inactive: [1] -11.6% | [2] | [3] | [4]

CCn1cc(C(=O)O)c(=O)c2cnc(N3CCCC3)nc21
inactive: [1] 11.6% | [2] | [3] | [4]

Oc1c(Br)cc(Br)c2cccnc12
inactive: [1] -19.4% | [2] | [3] | [4]

O=C(O)c1cc(-c2ccccc2)nc2ccccc12
inactive: [1] -14.9% | [2] | [3] | [4]

OC1(c2ccccc2)CCNCC1
inactive: [1] 9.98% | [2] | [3] | [4]

O=P(O)(O)OCC(O)CO (configuration not stated)
inactive: [1] 14.9% | [2] | [3] | [4]
